Source: PubChem BioAssay (National Center for Advancing Translational Sciences (NCATS))
RE007 growth inh – qHTS Assay for Inhibitors of the HIV-1 protein Vpr; S. pombe RE007 Vpr strain, BacTiter-Glo ATP luminescence, 24 h; Potency, µM (highest dose often 92.2 µM), inactives show at the highest dose activity change, negative = less growth, most hits filed as inhibitors; actives 0.21% (n = 360,000); AID 651644, 2012; active means well fitted falling curve with a large enough effect; inconclusive means small, poorly fitted or top-dose-only effect; inactive means no such curve, though single readings can be large or run the other way; further: on the % scale 0 is the no-effect control and ±100 the full control effect; nearly all actives have a fitted effect of over 50% in size
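Fission yeast strain RE007, carrying one chromosomally integrated HIV-1 vpr copy, was seeded at OD 0.01 in PMG+AL medium with 23 nL pinned compound. After 24 h at 30 °C and 99% humidity, viability was read by BacTiter-Glo luminescence.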
NS1 inh – qHTS Assay for Inhibitors of Influenza NS1 Protein Function | Potency, µM (highest dose often 46.1 µM), for the others: at the highest dose activity, positive = more growth | actives 0.4% (n = 270,000) | AID 2326, 2010; further: actives are rising curves; nearly all actives have a fitted effect of over 50% in size
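In this qHTS, NS1 from influenza A is expressed in budding yeast, where it slows growth. Cells are switched from glucose to 2% galactose medium (pH 6.0, -URA), treated with compound, and growth recovery is read at OD600.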
SARS PLP yeast – qHTS of Yeast-based Assay for SARS-CoV PLP; Potency, µM (series often up to 32.9 µM), for inactives: top-dose activity, positive = growth rescue, hits mostly activators; AID 485353, 2010; actives 0.19% (n = 330,000); S. cerevisiae expressing SARS-CoV PLpro, growth rescue; further: 0% is about no effect; nearly all actives have a fitted effect of over 55% in size
Pf growth 48h – Primary qHTS for delayed death inhibitors of the malarial parasite plastid, 48 hour incubation. Potency, µM (doses to about 28.7 µM), for the others: at the top dose activity change, negative = inhibition, actives largely listed as inhibitors. actives 5.9% (n = 310,000). P. falciparum luciferase growth in erythrocytes, 48 h; active means well fitted inhibition curve with a large enough effect; inconclusive means small, poorly fitted or top-dose-only effect, or another doubt; inactive means no such curve, though single readings can be large or run the other way; further: on the % scale 0 is the no-effect control and ±100 the full control effect
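Erythrocytes infected with P. falciparum carrying an integrated firefly luciferase reporter (2% hematocrit, 0.1% parasitemia final) were exposed to compounds in RPMI 1640 with 0.5% Albumax at 37 C, 5% CO2. Growth inhibition was scored as reduced luminescence.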
Pf growth 96h – Primary qHTS for delayed death inhibitors of the malarial parasite plastid, 96 hour incubation; P. falciparum luciferase reporter growth, 96 h; Potency, µM (series often up to 28.7 µM), without a hit: at the highest dose activity change, negative = inhibition, hits mostly inhibitors; actives 6.9% (n = 320,000); AID 504834, 2011; active means well fitted inhibition curve with a large enough effect; inconclusive means small, poorly fitted or top-dose-only effect, or another doubt; inactive means no such curve, though single readings can be large or run the other way; further: on the % scale 0 is the no-effect control and ±100 the full control effect
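Two-generation exposure (96 h) targets delayed-death phenotype. Reporter parasites carrying integrated firefly luciferase, in red cells at 2% hematocrit and 0.05% parasitemia final, kept at 37 C, 5% CO2; luminescence loss indicates inhibition.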
The depositor's hits bear a star; ? = inconclusive; nt = no result given; [ ] = another dose, or the depositor's remark. An excerpt weighted towards active compounds, which were near 9.5% of everything screened. Unless noted, the call rests on the fitted dose curve. Potency means the concentration at half of the fitted maximal effect.

SMILES	RE007 growth inh	NS1 inh	SARS PLP yeast	Pf growth 48h	Pf growth 96h
O=C(O)CNS(=O)(=O)c1ccc(C2CCCCC2)cc1	-7%	nt	2%	4%[5.75 µM]	0.47µM*
CCOC(=O)Cc1cn(C(=O)OC(C)(C)C)c2ccccc12	-6%	nt	0%	?	?
O=[N+]([O-])c1cccc(CN2CC=C(c3ccc(F)cc3)CC2)c1	-22%	-17%	-3%	-6%	10µM*
COC(=O)[C@@H](c1ccccc1)N(C)S(=O)(=O)c1cccc(S(=O)(=O)N(C)[C@@H](C(=O)OC)c2ccccc2)c1	-19%	25%	-1%	13µM*	?
O=C(N/N=C/c1cccnc1)c1ccc(NC(=O)c2ccc(Cl)cc2)cc1	1%	9%	0%	?	20%
CC1C/C(=N/Nc2nc3ccccc3[nH]2)CC(C)(C)C1 (stereo unspecified)	-4%	14%	5%	3.7µM*	2.1µM*
CCOc1ccc(N2C(=O)NC(=O)/C(=C\c3ccc(N4CCCCC4)o3)C2=O)cc1	-17%	7%	0%	?	13µM*
CCC(C)C(=O)Nc1nc(C)c(-c2csc(Nc3ccc(Cl)cc3)n2)s1 (stereo unspecified)	7%	?	2%	13µM*	9.3µM*
O=C(CSc1nc(=O)n2ccccc2n1)NC1CCCCC1	0%	nt	-6%	21%	47%
CCO[C@H]1OC(C(=O)N2CCN(Cc3ccc4c(c3)OCO4)CC2)=C[C@@H](c2cn(C(C)=O)c3ccccc23)[C@@H]1CCCO	5%	-7%	1%	1µM*	7.4µM*
Cc1ccc(N2NC(=O)/C(=C\c3cc4c(cc3[N+](=O)[O-])OCO4)C2=O)cc1C	-18%	?	14%	10µM*	0%
CC(C)Oc1ccc(C(CCNCc2ccc(O)cc2)c2ccccc2)cc1 (stereo unspecified)	6%	-3%	-2%	1.2µM*	1.2µM*
Cc1cc(NC(=O)COC(=O)c2cccc(S(=O)(=O)N3CCOCC3)c2)no1	9%	-6%	-1%	9%	15%
CCOC(=O)/C(=N/Nc1ccccc1)N1CCCc2ccccc21	-9%	17%	?	15µM*	?
Cc1ccc(S(=O)(=O)N2C[C@H]3C(=O)C[C@@H](c4cccc(Cl)c4)N(S(=O)(=O)c4ccc(C)cc4)[C@H]3C[C@H]2c2ccc(Cl)cc2)cc1	2%	nt	nt	nt	nt
CCNC(=S)N1CCc2cc(OC)c(OC)cc2C1COc1ccc(F)cc1 (stereo unspecified)	-4%	nt	0%	?	8.3µM*
CN(CC(=O)NCCN1CCN(Cc2ccccc2)CC1)S(=O)(=O)c1cccc2nsnc12	-8%	1%	1%	?	1%
O=C(COC(=O)c1ccc(O)cc1)NCCCc1ccccc1	-6%	nt	0%	?	?
CCOC(=O)c1c(NC(=O)Nc2ccc(C)cc2)sc2c1CCN(C)C2	4%	-8%	0%	12µM*	3.7µM*
CSc1c(CC(=O)Nc2ccc(F)cc2)n(Cc2ccccc2)c2ccccc12	-16%	2%	20%	7.4µM*	13µM*
CC(=O)NNC(=O)c1[nH]c2ccc(Br)cc2c1-c1ccccc1	2%	1%	0%	7%	-1%
CC(Sc1ccc(Cl)cc1)C(=O)NNC(=O)c1ccco1 (stereo unspecified)	4%	nt	-4%	nt	nt
O=C(O)CCCCCNC(=O)c1cccc(Br)c1	-12%	4%	-5%	1%	17%
Cc1ccc(N2CC(C(N)=O)CC2=O)cc1 (stereo unspecified)	-10%	-2%	5%	-3%	-7%[5.75 µM]
O=[N+]([O-])c1cc(F)cc(F)c1Nc1cc(F)cc(F)c1	2%	nt	nt	nt	nt
SMILES	RE007 growth inh	NS1 inh	SARS PLP yeast	Pf growth 48h	Pf growth 96h
Cc1c(C(=O)N2CCN(c3ccccc3F)CC2)sc2nc(-c3ccccc3)cn12	2%	-37%	6%	2%	1.9µM*
Cc1ccc(C(=O)O)cc1NC(=O)C1CCCN1S(=O)(=O)c1cccc2nsnc12 (stereo unspecified)	14%	13%	4%	nt	17µM*
CC(C)NC(=O)NC1C2CC3CC(C2)CC1C3 (stereo unspecified)	-19%	-53%	-18%	?	10µM*
COc1ccc(/C=C/C(=O)C2(O)CCCCC2)cc1OC	-9%	nt	1%	?	2%
COc1ccc(S(=O)(=O)N2CN(Cc3ccco3)c3nc4ccccc4nc32)cc1	7%	?	-2%	12µM*	43%
CCC(C)c1ccccc1NC(=O)CN1CCN(C/C=C/c2ccccc2)CC1 (stereo unspecified)	-15%	-16%	-2%	?	13µM*
CCN1CCN(C(=O)C2CCCN(S(=O)(=O)c3cc(Cl)ccc3Cl)C2)CC1 (stereo unspecified)	-27%	15%	29%	?	-26%
Cc1ccc(S(=O)(=O)N(Cc2ccccc2)c2ccccc2C(=O)NCc2cccnc2)cc1	-1%	-13%	-1%	5.2µM*	20%
Cn1c(=O)c(C#N)c(-c2ccc(F)cc2)c2cc(C(=O)c3cc(Cl)cc(Cl)c3O)cnc21	-4%	-104%	-18%	?	?
O=C(N/N=C/C(Cl)=C/c1ccc([N+](=O)[O-])cc1)C(=O)Nc1ccc(C(=O)O)cc1	19%	4%	0%	12µM*	?
CCCCN1C(=O)C2(NNc3ccccc3O2)c2ccccc21 (stereo unspecified)	?	-33%	-30%	10µM*	nt
CC(=O)Oc1ccc2ccccc2c1C(NC(=O)Cc1ccccc1)c1ccccc1Cl (stereo unspecified)	?	-1%	-9%	2.6µM*	27%
CC(=O)Oc1ccc(Cl)cc1/C=C/c1cc(OC(C)=O)c2ccccc2n1	nt	9%	1%	1.7µM*	?
CCOc1ccccc1N1CCN(Cc2cccc(OC)c2O)CC1	-4%	10%	-7%	3.3µM*	nt
CC(C)C[C@H]1CN(CCCC[C@H]2CNC(=O)C(=O)N2CC2CCCCC2)C(=O)C(=O)N1CC1CCCCC1	2%	nt	nt	nt	nt
Cc1ccc2oc3c(c(=O)c2c1)C(c1cccc(Br)c1)N(Cc1ccco1)C3=O (stereo unspecified)	9%	-2%	1%	-25%	13µM*
O=[N+]([O-])c1ccc(/C=N/N=C/c2ccc([N+](=O)[O-])o2)o1	?	nt	-20%	4.1µM*	-5%
O=[N+]([O-])c1cc(CN2CCN(c3cccc(C(F)(F)F)c3)CC2)c2cccnc2c1O	-8%	nt	-21%	0.83µM*	?
O=C(NCc1ccco1)c1ccc(COc2ccccc2Cl)cc1	-14%	-6%	-16%	?	?
C=CCNC(=O)CN1CCC(n2c(C)nc3cc(C(F)(F)F)ccc32)CC1	2%	2%	4%	nt	49%
COc1cccc(NC(=O)CN(c2cccc(OC)c2)S(C)(=O)=O)c1	-19%	1%	0%	0%	-22%
COCCNC(=O)c1ccc(CN2CCC(Cc3ccccc3)CC2)cc1	-2%	2%	1%	-12%	?
